Source: PubChem
MITF TRPM1 inh = MITF TRPM1 promoter inhibition in SK-MEL-5 cells; SK-MEL-5 TRPM1 promoter luciferase, 24 h; inhibition, % at 12.5 µM; 330,000 compounds, 0.83% hits;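 active means mean inhibition across replicates of 60% or more, whatever share of single replicates reaches that level; inconclusive means some that reach 60%, reason not given; inactive means mean inhibition across replicates below 60%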
CF NFkB inh = blocks PAF-induced NF-kB reporter in cystic fibrosis cells; KKLEB NF-kB-GFP reporter, GFP fluorescence overnight; inhibition, % at 5 µM; 360,000 compounds, 0.86% hits; AID 588850;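 active means at least 50% inhibition at 5 µM, scaled per plate between neutral and stimulator controls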;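 further: PAF is a Pseudomonas aeruginosa culture filtrate used as stimulus; plate controls were PAF-stimulated DMSO wells for no effect and unstimulated DMSO wells for full effect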
Peg3 promoter = Peg3 promoter activity inhibition | inhibition, % at 20 µM | 360,000 compounds, 1.7% hits | AID 588405 | HeLa PEG-Prom luciferase reporter, luminescence, overnight;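 active means inhibition of at least 50% at 20 µM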
Shn3 inh set2 = Schnurri-3 reporter inhibition in Clone20 osteoblasts; Clone20 osteoblast Shn3 3'UTR firefly luciferase, 24 h; inhibition, % at 12.5 µM; 360,000 compounds, 0.52% hits; AID 588674;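 active means mean inhibition of at least 75% with every replicate also reaching 75%; inconclusive means mean inhibition at least 75% but some replicate below; inactive means mean inhibition below 75%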;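 further: 0% = median of neutral control wells and 100% = pilot-screen positive control compound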
KKLEB cytotox = reduces viability of KKLEB cystic fibrosis airway cells; AID 602141; 360,000 compounds, 0.36% hits; activity change (cytotoxicity), % at 5 µM; KKLEB CF airway cells viability, ATPlite luminescence, overnight; stronger effect = lower value; cells stimulated with P. aeruginosa culture filtrate;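 active means corrected activity change at or below -50% at 5 µM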
LMP1 NFkB inh = inhibitors of Epstein-Barr LMP1-induced NF-kappaB reporter. LMP1-induced NF-kappaB luciferase reporter cells, luminescence. inhibition, % at 12.5 µM. 350,000 compounds, 0.69% hits; in the data active means inhibition above about 41%; inconclusive means no clear call, values can overlap the other calls;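 further: 0% = neutral control wells and 100% = reference inhibitor control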
An asterisk follows results filed as active; ? = inconclusive; . = no result given. An excerpt weighted towards active compounds, which were near 2.9% of everything screened.

SMILES | MITF TRPM1 inh | CF NFkB inh | Peg3 promoter | Shn3 inh set2 | KKLEB cytotox | LMP1 NFkB inh
CCN(CC)CCNC(=O)c1ccc(NC(=O)c2cccc(S(=O)(=O)N3c4ccccc4CC3C)c2)cc1 (stereo not drawn) | 93* | 23 | 86* | 7 | -14 | -5
CC1(C(=O)NS(=O)(=O)C2CC2)CCN(C(=O)c2cc(F)cc(F)c2)C1 (stereo not drawn) | . | -15 | 4 | -1 | -2 | .
O=C(CCCc1nc(-c2ccccc2Cl)no1)NC1CCCC1 | 76* | 4 | 39 | 73 | -9 | 23
O=C1C(C=NCc2ccncc2)=C(O)c2ccccc21 | 3 | -5 | -34 | 16 | -6 | 1
Cn1cc(C(=O)CCl)c2ccccc21 | 83* | 54* | 50* | 14 | -15 | -2
CCOc1ccc(CNC(=O)CN2C(=O)CSc3ccc(S(=O)(=O)N4CCOCC4)cc32)cc1 | . | -18 | -9 | 12 | 6 | 10
O=C1c2cccc3c([N+](=O)[O-])ccc(c23)C(=O)N1c1ccccn1 | 34 | -25 | 94* | 37 | -2 | 55*
CC1(Cc2cccc(F)c2)C(=O)Nc2ccc(S(=O)(=O)NC3CCCCC3)cc21 (stereo not drawn) | . | 7 | 33 | -3 | -8 | .
Cc1cc(C)cc(N(C(=O)c2nsc(Cl)c2Cl)C(C(=O)NC2CCCC2)c2ccc(O)cc2)c1 (stereo not drawn) | 17 | 13 | 60* | 11 | -5 | -2
OCC[C@@H]1C[C@H](O)[C@@H](O)[C@@]2(OCc3ccc(CO)cc32)O1 | . | -2 | 5 | 1 | 0 | .
COc1cc2c(cc1OC)C(C1C(=O)CC(C)(C)CC1=O)N(C(=O)CCl)CC2 (stereo not drawn) | 0 | -18 | -5 | 1 | -1 | 6
CCOC(=O)C1=CCN(S(=O)(=O)c2ccccc2F)C1c1ccc(F)cc1 (stereo not drawn) | . | 5 | 18 | 5 | -14 | .
CCCCCCCCCn1ccc(=N)cc1 | 65* | 48 | 32 | 59 | -48 | 29
Cc1ccc(CS(=O)(=O)c2ncc(Cl)c(C(=O)Nc3nnc(C(C)C)s3)n2)cc1 | 79* | 85* | 110* | 95* | -86* | 39
CCN(c1ccccc1)S(=O)(=O)c1ccc(C(=O)N2CCN(c3ccccc3F)CC2)cc1 | . | 0 | 12 | 24 | 6 | -2
Cc1ccc(NC(=S)N/N=C/c2ccc([N+](=O)[O-])s2)cc1 | 70* | -2 | 6 | 66 | 6 | 38
C=C(C)C(=O)N1CCN(C(=O)C(=C)C)c2ccccc21 | -1 | -3 | -4 | -16 | -3 | -3
COc1ccc(-n2nc3c(N4CCC(C(=O)NCc5cccc(C)c5)CC4)nnc(C)c3c2C)cc1 | 95* | -23 | 99* | -23 | -28 | -4
Cc1ccc(S(=O)(=O)N(C(=O)c2ccncc2)c2ccc(OC(=O)c3ccncc3)cc2)c(C)c1 | 7 | 72* | 52* | 2 | -50* | 18
Cc1ccc(OCCNC(=O)c2cccc(S(=O)(=O)N3CCN(C)CC3)c2)cc1 | 1 | -5 | 2 | 14 | -7 | 1
O=C(NCc1ccc(F)cc1)C(c1ccccc1)c1ccccc1 | 3 | -12 | 12 | 15 | 4 | 2
C[C@H]1CN([C@@H](C)CO)S(=O)(=O)c2ccc(C#CC3(O)CCCC3)cc2O[C@@H]1CN(C)C(=O)Cc1cccnc1 | . | 6 | -10 | -9 | 7 | 1
C#CC(=O)N(c1ccc(OC)c(OC)c1)C(C(=O)NC1CCCC1)c1cccs1 (stereo not drawn) | 96* | 101* | 103* | 87* | -100* | 10
O=C1S/C(=C\c2ccc(N3CCOCC3)o2)C(=O)N1Cc1c(F)cccc1Cl | 2 | 5 | 8 | 96* | -16 | -1
O=C1c2ccccc2C(=O)N1CCC#C/C=C1\c2ccccc2C(=O)N1c1ccccc1 | . | -2 | -11 | 9 | -8 | -3
SMILES | MITF TRPM1 inh | CF NFkB inh | Peg3 promoter | Shn3 inh set2 | KKLEB cytotox | LMP1 NFkB inh
N=C(N)c1ccc(N=Nc2c(O)ccc3c2[nH]c2ccccc23)cc1 | 27 | 0 | 98* | 14 | 6 | 11
Cc1cc(S(=O)(=O)Nc2ccc(C(=O)NC3CC3)cc2)ccc1F | . | 10 | 15 | -7 | 6 | 2
NC(=S)NN=C1CSSC1 | . | 70* | 44 | 32 | 3 | 23
Cc1cc(Oc2nc3ccccn3c(=O)c2/C=C(\C#N)C(=O)NC2CCS(=O)(=O)C2)ccc1Cl (stereo not drawn) | 16 | -16 | 66* | 8 | -1 | 16
COc1ccc(Nc2cc(C)nc3ccc(OC)cc23)cc1 | 4 | -58 | 8 | -37 | 2 | -8
N#Cc1ccc(CN2CCN(C(=O)C3CC(=O)N(c4ccc5c(c4)OCCO5)C3)CC2)cc1 (stereo not drawn) | . | 13 | 9 | -32 | -3 | -3
Cc1ccc(C(=O)N/C(=C\c2ccc(-c3ccccc3[N+](=O)[O-])o2)C(=O)NCCN(C)C)cc1 | 77* | -11 | -40 | -17 | 5 | -2
Oc1ccc(N=Nc2ccccc2)o1 | 9 | 95* | 38 | 94* | -21 | -1
Cc1cc2nc(-c3ccc(SCC(=O)Nc4ccc5c(c4)OCCO5)nc3)[nH]c2cc1C | -65 | -37 | -138 | -43 | -54* | -30
Nc1nonc1-n1nnc(C(=O)N/N=C/c2cccc(O)c2)c1CN1CCCC1 | 3 | 13 | 10 | 0 | -4 | 6
C[C@@H]1CN([C@H](C)CO)C(=O)c2cccc(NC(=O)NC3CCCCC3)c2O[C@@H]1CN(C)C(=O)Nc1ccc(C(F)(F)F)cc1 | 29 | -26 | 88* | -2 | -8 | 4
CCCCOc1ccc(Br)cc1CSC(=N)N | 14 | 17 | 105* | 92* | -13 | 1
C=CC(=O)Nc1cccc(N(C)c2ccnc(Nc3ccc(N4CCN(C)CC4)cc3)n2)c1 | 25 | 61* | 38 | 84 | -36 | 44*
CC12CCC(=O)C=C1CCC1C2CCC2(C)C1CC[C@]2(O)C(=O)CO (stereo partly drawn) | 10 | 26 | 1 | 15 | -4 | 7
C=C[C@@H]1c2cc(C)ccc2N(S(=O)(=O)c2ccc(C)cc2)[C@H](c2ccccc2)C1(C#N)S(=O)(=O)c1ccccc1 (stereo partly drawn) | -1 | 12 | 25 | 19 | -9 | 9
CCN(CC(=O)Nc1ccc(C#N)cc1)CC(=O)Nc1ccc2c(c1)OCCO2 | . | -13 | 5 | -7 | 6 | 0
Cc1ccc(CN2C(=O)CCC2C(=O)NCCCN2CCC(C)CC2)cc1 (stereo not drawn) | -6 | -4 | 6 | -66 | -4 | 50*
COC(=O)Oc1ccc(/C=C/C(=O)OC(C)C)cc1OC(=O)OC | -63 | 17 | -73 | 94* | -5 | -14
Clc1cccc(CN2CCc3c([nH]c4ccccc34)C2)c1 | 9 | -10 | 60* | 1 | -26 | 12
O=C(N=Nc1c(O)[nH]c2ccc(Cl)cc12)c1cc(-c2cccs2)nc2ccccc12 | 19 | -5 | 70* | 10 | 4 | 1
